Screening results: PubChem, National Center for Advancing Translational Sciences (NCATS)
Most compounds without a hit are left out; they make up all but 3.2% or so of the library.
Nrf2 ARE act = activators of Nrf2 (ARE) signaling. Potency, µM (doses to about 46.1 µM), inactives show at the top dose activation, hits mostly activators. actives 0.31% (n = 410,000). AREc32 ARE-luciferase reporter (MCF7-derived line), luminescence, 24 h. AID 624171; note: potency is the fitted concentration of half-maximal effect; % of control where 0% means no effect; nearly all actives have a fitted effect of over 65% in size
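AREc32_Fluc, 1000 cells/well, OPTI-MEM + 5% FBS, o/n 37 deg C 5% CO2; 23 nL cpd by pin tool, 24 hr; Steady-Glo 30 min RT, luminescence.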
BRCA1 expr act = activators of BRCA1 expression. Potency, µM (titrated, usually from 46.1 µM), for the others: at the top dose activation, hits mostly activators. actives 1.1% (n = 380,000). MCF7-BRCA1-FFLuc reporter, luminescence, 48 h; response scale: scaled: vehicle 0%, 10 µM genistein 100%; note: potency is the fitted concentration of half-maximal effect; nearly all actives have a fitted effect of over 80% in size
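Compounds are tested at multiple concentrations on MCF7 BRCA1-luciferase reporter cells seeded at 2000 per well; after 48 h, a single luminescence end-point is taken and curves fitted to the normalized data.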
Nrf2 block = inhibitors of Nrf2 signaling; A549 ARE-Fluc reporter, luciferase luminescence, 18-24 h; AID 504444; Potency, µM (highest dose often 46 µM), without a hit: top-dose activity change, negative = inhibition, actives largely listed as inhibitors; actives 2.1% (n = 360,000); note: potency is the fitted concentration of half-maximal effect; % is set by controls: 0 for no effect and ±100 for the full control effect; nearly all actives have a fitted effect of over 60% in size
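Nrf2 function is reported as luminescence of an ARE-controlled luciferase in A549 cells. Compounds were tested at several concentrations, and a CellTiter-Fluor read on the same wells flagged cytotoxicity.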
A549 viability = kills or reduces viability of A549 cells in Nrf2 counter-screen; Potency, µM (doses to about 46 µM), for inactives: top-dose activity change, negative = cytotoxicity, usual class: inhibitors; actives 0.16% (n = 390,000); AID 504648; A549 ARE-Fluc cells, CellTiter-Fluor viability, 18-24 h; note: potency is the fitted concentration of half-maximal effect; % is set by controls: 0 for no effect and ±100 for the full control effect
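A549 ARE-Fluc cells in 5% FBS OPTI-MEM, 5000 cells/well, rested 2 h then exposed to compounds in concentration-response for 18-24 h at 37 °C. Viability by CellTiter-Fluor fluorescence (Ex 405/Em 525) after 30 min; luciferase luminescence (BugLite, 15 min, RT) read afterwards.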
p53 reactivation = re-activators of mutant p53. H1299 p53-A138V BP100-luciferase reporter, luminescence, 24 h. Potency, µM (titrated, usually from 92.2 µM), without a hit: at the top dose activity change, positive = activation, hits mostly activators. actives 0.063% (n = 320,000). AID 504706; note: potency is the fitted concentration of half-maximal effect; % of control where 0% means no effect; nearly all actives have a fitted effect of over 45% in size
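p53-null H1299 cells stably carrying temperature-sensitive p53-A138V and a BP100-luciferase reporter were pinned with compounds (4-point, 1:5 series) and held 24 hrs at 37 deg C. Luminescence was read 10 min after detection reagent.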
IL-2 act = activates IL-2 in a cell-based reporter assay; IL-2 activation reporter assay, cell-based qHTS; stimulated with anti-CD3/CD4/CD28 beads; in transgenic mouse T cells; activation, % (series mostly up to about 46 µM); actives 0.065% (n = 360,000); AID 652025; in the data active = activation above about 50%; inconclusive = mostly about 30% to 49%; note: 0% is about no effect
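Using fluorescent plate cytometry, EGFP and DsRed are detected in transgenic mouse T cells stimulated 18 h at 37 degrees C with antibody-coated beads after 60 min compound pretreatment.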
Starred values were filed as active, the others as inactive; ? = inconclusive; / = no result shown; [ ] = remark or other dose. Unless noted, calls come from the whole dose curve; as a rule, active = well fitted curve in the direction sought with a large enough effect; inconclusive = small, poorly fitted or top-dose-only effect, or another doubt; inactive = no such curve, though single readings can be large; an effect the other way counts as inactive or inconclusive.

SMILES	Nrf2 ARE act	BRCA1 expr act	Nrf2 block	A549 viability	p53 reactivation	IL-2 act
COc1ccc(-c2cnc(C(O)c3ccc(-c4ccccc4)cc3)[nH]2)cc1 (stereo unspecified)	4%	-6%	/	/	/	0
O=C(CSc1nc2ccc([N+](=O)[O-])cc2s1)NCC1CCCO1 (stereo unspecified)	5%	-16%	?	-10%	-3%	-1
COc1ccc(Cc2nc3ccc(C(=O)NCC(C)(C)OC)cc3o2)cc1	5%	10µM*	?	-10%	4%	1
Cc1c(N2C(=O)/C(=C/c3ccc(N(C)C)cc3)N(C)C2=S)c(=O)n(-c2ccccc2)n1C	-1%	-31%	-8%	23µM*	/	10
O=C(COC(=O)c1c[nH]c2ccccc12)NC1CCCC1	6%	7%	6%	8%	12%	0
COc1ccc(/C=C/C(=O)c2c(C)cc(C)[nH]c2=O)c2ccccc12	?	-56%	?	-16%	-2%	-1
COc1ccc(OC)c(C(C)NC(=O)Cn2c(=O)cc(C)c3c(C)nn(-c4ccc(C)cc4)c32)c1 (stereo unspecified)	0%	/	4%	8%	/	/
O=C(CCc1nc2cccnc2n1-c1ccccc1)Nc1ccc(Cl)c(Cl)c1	1%	/	?	1%	/	/
COc1ccc(NC(=O)Nc2ccc3[nH]ccc3c2)cc1	0%	3.2µM*	?	2%	/	2
CC(=O)N1CCc2cc(S(=O)(=O)C(C)CC(=O)Nc3ccc(Br)c(C)c3)ccc21 (stereo unspecified)	5%	53%	-28%	3%	/	/
Cc1nn(-c2nc3ccccc3s2)c(N)c1-c1ccccc1	12%	?	?	8%	22µM*	0
Cn1c2cc(CO)sc2c2cnn(Cc3ccccc3F)c(=O)c21	/	/	17%	16%	/	/
CCCN1CCN(C(=O)Cn2ncc3c4ccccc4n(Cc4cccc(Cl)c4)c3c2=O)CC1	-1%	/	0%	-19%	/	/
O=C(COC(=O)CNC(=O)c1ccccc1)Nc1cc(C(F)(F)F)ccc1Cl	/	/	16%	-1%	/	/
CC1(C)CC(=O)C(C2C3=C(CC(C)(C)CC3=O)Oc3ccccc32)C(=O)C1 (stereo unspecified)	0%	0%	5%	?	0%	0
CCn1c(C)nc2cc(C(=O)N/N=C(\C)c3ccc(OC)cc3O)ccc21	0%	-71%	23µM*	-14%	-3%	-1
CC(C)CN(C(=O)COC(=O)C12CC3CC(CC(C3)C1)C2)c1c(N)n(Cc2ccccc2)c(=O)[nH]c1=O	0%	-57%	26µM*	?	0%	-2
CCOC(=O)c1ccccc1NC(=O)c1cccs1	0%	1%	-23%	-11%	2%	-2
COc1ccc(C)cc1NC(=O)N1CCN(c2cc(-c3noc(C)n3)ccc2C)CC1	3%	-3%	/	0%	/	/
O=C(CCc1ccccc1)Nc1nc2c(F)cc(F)cc2s1	4%	10µM*	?	-7%	15%	-2
COc1ccc(CN(Cc2ccccc2)C(=O)c2ccccc2O)cc1	/	/	?	4%	/	/
CCOC(=O)NC(=O)COC(=O)CCCSc1nc2ccccc2s1	-2%	-43%	18µM*	-10%	0%	0
COc1ccc2[nH]c(=O)c(C(=O)O)cc2c1	2%	-12%	9%	-5%	-3%	-1
CC(C)(C)C1CCc2c(sc(NC(=O)c3noc4c3CCCC4)c2C#N)C1 (stereo unspecified)	0%	/	18%	1%	/	/
COc1ccc(Cl)cc1NC(=O)c1nnn(Cc2cccc(C(F)(F)F)c2)c1N	5%	/	?	3%	/	/
SMILES	Nrf2 ARE act	BRCA1 expr act	Nrf2 block	A549 viability	p53 reactivation	IL-2 act
COc1c(C)cccc1C(=O)Nc1ccc(N2CCOCC2)c(Cl)c1	0%	2.5µM*	?	-4%	?	-1
CC(=O)c1ccc(Nc2cc(C)nc3ccccc23)cc1	3%	-14%	?	-20%	10%	1
CN(Cc1ccccc1)C(=O)C1CCC(CNS(=O)(=O)c2cccc3cccnc23)CC1 (stereo unspecified)	5%	-53%	16µM*	1%	-5%	0
CCc1nnc(NC(=O)c2ccc(S(=O)(=O)N(CC(C)C)CC(C)C)cc2)o1	-1%	-82%	16µM*	?	20%	-1
O=C(COc1ccc(Cl)cc1Cl)N/N=C/c1ccc[nH]1	9%	10%	9.2µM*	?	13%	1
COc1ccc(S(=O)(=O)NCc2ccncc2)cc1NC(=O)c1ccc(Cl)cc1	2%	-10%	4.6µM*	-3%	-5%	0
CC(=O)c1cccc(Nc2ccc(-c3ccccc3F)nn2)c1	4%	11µM*	?	-2%	10%	0
Cc1cccc(NC(=O)CN2C(=O)C(c3ccccc3)=NC23CCC(C)CC3)c1 (stereo unspecified)	-1%	/	?	?	/	/
NC(=O)c1cc(Cc2ccccc2)sc1NC(=O)c1ccco1	7%	7.9µM*	/	-13%	?	-2
O=C(NCC1CCCO1)c1ccc([N+](=O)[O-])o1 (stereo unspecified)	10µM*	-53%	0%	-7%	?	0
CCOc1cccc2c1OC(c1cc(OC)c(OC)c(OC)c1)N1N=C(c3ccc(C)o3)CC21 (stereo unspecified)	13µM*	40%	?	-9%	?	1
COc1ccc(CNc2ccc([N+](=O)[O-])cn2)cc1	5%	10µM*	?	-17%	?	0
Cc1c(C(=O)Nc2ccc(F)cc2F)oc2c1-c1nn(Cc3c(F)cccc3Cl)cc1CC2	1%	/	17%	5%	/	/
O=S1(=O)c2ccccc2N(Cc2ccc(F)cc2)c2ccccc21	1%	/	?	14%	/	/
Cc1cccc(-n2ncc3c(NCc4cccnc4)ncnc32)c1	4%	2.5µM*	?	-9%	?	-4
COc1cc(NC(=O)Cn2c(=O)n(Cc3ccccc3OC)c(=O)c3cccnc32)cc(OC)c1	0%	0%	12%	4%	/	/
C/C(=N\NC(=S)NC1CCCCC1)c1ccc(O)cc1	4%	-40%	-24%	3%	9%	-1
Cc1ccc(NC(=S)N/C(=N/S(=O)(=O)c2ccccc2)c2ccccc2)cc1	3%	13µM*	?	1%	?	-3
Cc1ccc(Nc2cc(C)nn2-c2nc(C)cc(=O)[nH]2)cc1	?	-79%	1.8µM*	13µM*	-13%	-3
CCCCN(CC)CCNC(=O)C1CCN(c2nnc(C)c3c(C)n(-c4ccc(C)cc4)nc23)CC1	4%	/	?	23µM*	/	/
O=C(/C=C/c1ccccc1Cl)Nc1nc(-c2cccs2)ns1	6.3µM*	/	12%	-3%	/	/
